D2 antagonist – antagonists of human D2 dopamine receptor; P14416; HEK293 TREx D2 cells, calcium flux, dopamine EC80; inhibition, % at 10 µM; 340,000 tested, 2% active; AID 485344; in the data active = inhibition above about 30%; inactive = below that, where a call was filed
Target sequence (P14416 whole entry, looked up): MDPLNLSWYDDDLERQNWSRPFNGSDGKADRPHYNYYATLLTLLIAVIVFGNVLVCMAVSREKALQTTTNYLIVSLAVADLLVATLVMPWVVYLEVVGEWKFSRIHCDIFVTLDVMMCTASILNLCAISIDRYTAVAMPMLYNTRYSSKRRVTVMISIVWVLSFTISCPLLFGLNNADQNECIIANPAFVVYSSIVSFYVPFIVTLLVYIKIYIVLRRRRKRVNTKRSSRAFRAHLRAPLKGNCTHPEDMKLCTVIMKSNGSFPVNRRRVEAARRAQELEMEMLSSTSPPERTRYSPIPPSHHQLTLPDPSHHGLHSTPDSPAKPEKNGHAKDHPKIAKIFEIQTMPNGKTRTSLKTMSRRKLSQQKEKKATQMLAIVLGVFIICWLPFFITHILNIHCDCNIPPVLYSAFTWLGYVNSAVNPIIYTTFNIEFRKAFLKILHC
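Antagonism is scored as inhibition of an EC80 dopamine-evoked calcium signal in a force-coupled, tetracycline-inducible HEK293 T-REx D2 line, with compound present 180 s before agonist.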
D2 ag-1 – D2 dopamine receptor (human) agonism; 340,000 tested, 0.53% active; activation, % at 2 µM; P14416; HEK293 T-REx D2 cells, calcium flux agonist mode; AID 485358;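 active = activation over 3 SD above normal in the single-dose calcium agonist read, cut at about 30% in these data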
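Calcium-flux readout, 1 cycle/sec over 180 s following compound pin transfer, in inducible HEK293 Trex D2 cells (force-coupled); dopamine controls included. Positive calcium responses during this window marked compounds as potential agonists.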
D2 ag-2 – agonists of human D2 dopamine receptor (beta-arrestin). P14416. DiscoveRx PathHunter D2 beta-arrestin, luminescence, 90 min; 100% = 57 uM dopamine signal. activation, % (test concentration not listed). 360,000 tested, 0.084% active; in the data active = activation above about 40%; inconclusive = between about 15% and that limit
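Agonist mode: compounds alone added to overnight-plated D2 PathHunter cells for 90 min at 37 C, with 57 uM final dopamine (EC100) defining full response. Beta-arrestin recruitment detected by chemiluminescent reagent, read after 1 h at ambient temperature.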
D2 PAM-1 – D2 dopamine receptor (human) potentiation; potentiation, % at 10 µM; HEK293 T-REx D2, calcium flux, EC20 dopamine potentiation; 340,000 tested, 0.34% active; AID 485347; P14416;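 active = potentiation over 3 SD above the plate norm, cut at about 30% in these data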
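Tetracycline-induced Hek293 Trex D2 cells, force-coupled to calcium, loaded with no-wash calcium dye. Compound added with 180 s kinetic read for agonism, then EC20 dopamine and a further 180 s read for potentiation.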
D2 PAM-2 – potentiates the human D2 dopamine receptor allosterically; P14416; DiscoveRx D2 beta-arrestin cells, luminescence, 90 min; 100% = 57 uM dopamine signal; potentiation, % (test concentration not listed); 360,000 tested, 0.23% active; AID 624464; in the data active = potentiation above about 50%; inconclusive = mostly about 30% to 49%
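PathHunter D2 cells, attached overnight at 37 deg C, received compound in DMSO plus dopamine at EC20 (50 nM final) for 90 min at 37 deg C. Beta-arrestin recruitment was read as luminescence after 1 h with detection reagent at ambient temperature.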
Large screens that a line does not name were inactive. In the library only some 2.4% were active in any assay of this set; here they are far more common.

O=C(c1ccc2c(c1)N(Cc1ccccc1F)C(=O)c1ccccc1S2(=O)=O)N1CCN(c2ccccn2)CC1	none (no result: D2 antagonist, D2 ag-2, D2 PAM-2)
CCOc1cc(Cl)c(NC(=O)CC)cc1OCC	D2 antagonist 70.7
COc1ccc(C2CC(c3cc(Br)ccc3F)n3nnnc3N2)cc1 (stereo not given)	D2 PAM-1 33.5
O=C(N/C(=C/c1ccc(Br)cc1)C(=O)N1CCOCC1)c1ccc(Br)o1	D2 PAM-1 86
Cc1cc(Cl)ccc1NC(=S)N(CCCN1CCOCC1)Cc1cccs1	none
CC1CCc2nc(NC(=O)CN3CCN(Cc4ccc5c(c4)OCO5)CC3)sc2C1 (stereo not given)	D2 antagonist 72.3
O=C1CCCN1CCCN=c1c([N+](=O)[O-])nn(-c2ccc(Cl)cc2)n1O	D2 PAM-2 52 (no result: D2 antagonist, D2 ag-1)
COc1ccc(-c2noc(CCC(=O)Nc3ccccc3Cl)n2)cc1OC	none (no result: D2 antagonist, D2 ag-2, D2 PAM-1, D2 PAM-2)
CCOCCn1c(=O)c2c(nc3n2CCN3c2ccc(C)c(C)c2)n(C)c1=O	none (no result: D2 antagonist, D2 ag-2, D2 PAM-2)
COc1ccc2c(c1)C1=NN(/C(C)=C/C(C)=O)C(c3ccc(F)cc3)C1CC2 (stereo not given)	D2 PAM-2 51
OC(COc1ccccc1Cl)CN1CCN(CC(O)COc2ccccc2Cl)CC1 (stereo not given)	D2 antagonist 70
COc1cccc(-n2nnc3c(=O)n(CC(=O)OCc4ccccc4)cnc32)c1	D2 PAM-1 50
CSc1ccccc1NC(=O)Nc1ccc(Cl)cc1	D2 antagonist 31
COc1ccc(Nc2nnc(-c3ccc(C)c(S(=O)(=O)N4CCN(C)CC4)c3)c3ccccc23)cc1	none (no result: D2 antagonist, D2 ag-2, D2 PAM-2)
Cc1ccc(OCCN2CCN(CC(O)Cn3c4ccccc4c4ccccc43)CC2)cc1 (stereo not given)	D2 antagonist 63, D2 ag-1 63 (no result: D2 ag-2, D2 PAM-2)
Cc1ccc(-c2nc(CS(=O)(=O)CC(=O)NCc3cccc(F)c3)c(C)o2)cc1	none (no result: D2 ag-1)
CN(C)c1nc(Oc2ccc(=O)[nH]n2)nc(N2CCCCC2)n1	D2 antagonist 31
O=C(Cn1cc(C(=O)c2ccncc2)c(=O)c2cc(F)ccc21)Nc1ccc(Cl)cc1	none (no result: D2 antagonist, D2 ag-1, D2 ag-2, D2 PAM-2)
CN(C)CCn1cnc2c(c1=N)C(c1ccccc1)c1ccc3ccccc3c1O2 (stereo not given)	D2 antagonist 61.8
O=C(c1ccc2c(c1)N(Cc1cccc(Cl)c1)C(=O)c1ccccc1S2(=O)=O)N1CCC(Cc2ccccc2)CC1	none (no result: D2 antagonist, D2 ag-2, D2 PAM-2)
COc1ccc(CN2CCN(c3ccc(F)cc3)CC2)c(OC)c1OC	D2 antagonist 33
COC(=O)c1ccccc1NC(=O)NCc1ccc2c(c1)OCO2	D2 antagonist 34.4
COCCCn1c(=O)c2sccc2n(Cc2cccc(F)c2)c1=O	none
CC(C)CN=C(NS(=O)(=O)c1ccccc1)C(Cl)(Cl)Cl	D2 PAM-2 77
COc1ccc(-c2nn(-c3ccccc3)cc2C(=O)NCCCn2ccnc2)cc1	D2 antagonist 30
S=C(c1c[nH]c2ccc(Br)cc12)N1CCOCC1	D2 antagonist 38.3
COc1cccc(C2CC(c3ccc(Cl)cc3Cl)n3nc(N)nc3N2)c1 (stereo not given)	none
Cc1ccc(NC(=O)c2ccc(-n3cncn3)c([N+](=O)[O-])c2)cc1	none
COc1ccc(OC)c(N2C(=O)CC(Cc3ccc(C)cc3)C2=O)c1 (stereo not given)	D2 PAM-1 35
Cc1ccc(NC(=O)CCc2nnc3ccc(N4CCC(C)CC4)nn23)nc1	D2 antagonist 32.0
CCCCOc1ccc(CN(C)c2ncnc(N)n2)cc1	D2 antagonist 31
CN(Cc1ccccc1)C(=O)CC(=O)N(C)Cc1ccccc1	D2 PAM-1 33.6
Cc1ccc(NC(=O)Cc2nnc(SCC(=O)NC3CCCC3)n2C)cc1C	D2 antagonist 31.4
CN(c1ccc(C(=O)Nc2ccc3c(c2)OCO3)cc1)S(C)(=O)=O	none
COc1cc2oc(=O)c(CC(=O)NCCc3ccccc3F)c(C)c2cc1OC	none (no result: D2 antagonist, D2 ag-2, D2 PAM-2)
O=C1CSC(c2ccccc2)N1CC12CC3CC(CC(O)(C3)C1)C2 (stereo not given)	D2 antagonist 37
Cc1cc(C)c(CN2CCC(n3nccc3NC(=O)c3ccccc3Cl)CC2)cc1C	none
Cc1cccc(OCC(=O)NCc2ccc3c(c2)CCN3C(=O)c2ccccc2)c1	none (no result: D2 antagonist, D2 ag-2, D2 PAM-2)
CC(C)NC(=O)COc1coc(CN2CCN(C(=O)c3ccco3)CC2)cc1=O	D2 antagonist 50
Cc1cccc(OCC(=O)N2CCC(c3nc4ccccc4o3)CC2)c1C	none (no result: D2 antagonist, D2 ag-2, D2 PAM-2)
CN(C)S(=O)(=O)c1cccc(C(=O)Nc2ccc(Cl)cn2)c1	D2 antagonist 37
CCOc1ccc(CC(=O)Nc2c(C(=O)c3ccccc3)oc3ccc(OC)cc23)cc1OCC	none (no result: D2 antagonist, D2 ag-2, D2 PAM-2)
CCOC(=O)C1CCN(C(=O)CN2c3ccc(C(C)C)cc3-c3ccccc3S2(=O)=O)CC1	none (no result: D2 antagonist, D2 ag-2, D2 PAM-2)
Cc1cccc(-c2nc(CS(=O)CC(=O)NCc3cccs3)c(C)o2)c1 (stereo not given)	D2 antagonist 39
CC(C)Cn1cc(NC(=O)NCc2cccc(Cl)c2)c2ccccc2c1=O	none (no result: D2 antagonist, D2 ag-2, D2 PAM-2)
CC(C)C(=O)NCCSc1c[nH]c2ccccc12	D2 antagonist 31.1
COc1ccccc1NC(=O)NCc1ccc2c(c1)OCO2	D2 antagonist 32.6 (no result: D2 ag-2, D2 PAM-2)
O=C(c1ccco1)N1CCN=C1SCc1ccccc1Cl	none
CC(C)n1cnc2c(Nc3ccc(C(=O)O)cc3)nc(Cl)nc21	none
CCOC(=O)c1c(-c2ccc(OC)cc2)oc2ccc(OCC(N)=O)cc12	D2 ag-2 inconclusive
O=C(CC(=O)NCc1ccc(Cl)cc1)NCc1ccc(Cl)cc1	none
Brc1ccccc1-c1nnc(COc2cccc3cccnc23)o1	D2 antagonist 38
Cc1c(C(=O)N2CCC(C)CC2)c(S(=O)(=O)Nc2cccc(C#N)c2)c(C)n1C	none (no result: D2 antagonist, D2 ag-2, D2 PAM-2)
O=C(O)c1cc(S(=O)(=O)O)ccc1O	D2 antagonist 42
O=C(/C=C/c1ccccc1)NCc1ccco1	none
O=C(Cn1nnc(-c2ccc3c(c2)OCO3)n1)NCc1ccccc1	none
O=C(Nc1ccc(Br)cc1)C1CCCN1S(=O)(=O)c1ccc(F)cc1 (stereo not given)	none (no result: D2 antagonist, D2 ag-2, D2 PAM-2)
C=CCn1c(O)c(N=NC(=S)Nc2ccccc2F)c2ccccc21	D2 antagonist 68
O=C(Nc1sc2c(c1C(=O)NCc1ccco1)CCCC2)c1cc(=O)c2ccccc2o1	none (no result: D2 antagonist, D2 ag-1, D2 ag-2, D2 PAM-2)
COc1ccc(CNC(=O)CCC(=O)N2CC3CCCN3c3ccccc32)cc1 (stereo not given)	none (no result: D2 antagonist, D2 ag-2, D2 PAM-2)
Cc1cc(-c2ccc(C)c(S(=O)(=O)NCCC(C)N3CCCCCC3)c2)on1 (stereo not given)	none
Cc1cccc(OCC(=O)Nc2ccc3nc(Nc4cccc(Cl)c4)cc(C)c3c2)c1	none (no result: D2 antagonist, D2 ag-2, D2 PAM-2)
Cc1ccc(S(=O)(=O)N2CCCCC2)cc1C(=O)NC1CCCCC1	D2 PAM-1 42
COc1ccc(OCC(=O)Nc2ccccc2C(=O)N2CCOCC2)cc1	D2 PAM-1 36

Source: PubChem (National Center for Advancing Translational Sciences (NCATS))
